Screens deposited in PubChem by several laboratories.
B2AR ag: activates human beta-2 adrenergic receptor causing internalization. P07550. Am2.2-beta2AR cells, FAP receptor internalization, flow cytometry. response, % (no concentration beside the values). hit rate 0.43% among 340,000;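 active = response above a set limit, near 3 SD of response in nonfluorescent compounds, cut at about 42% in these data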
Target sequence (P07550 whole entry, looked up): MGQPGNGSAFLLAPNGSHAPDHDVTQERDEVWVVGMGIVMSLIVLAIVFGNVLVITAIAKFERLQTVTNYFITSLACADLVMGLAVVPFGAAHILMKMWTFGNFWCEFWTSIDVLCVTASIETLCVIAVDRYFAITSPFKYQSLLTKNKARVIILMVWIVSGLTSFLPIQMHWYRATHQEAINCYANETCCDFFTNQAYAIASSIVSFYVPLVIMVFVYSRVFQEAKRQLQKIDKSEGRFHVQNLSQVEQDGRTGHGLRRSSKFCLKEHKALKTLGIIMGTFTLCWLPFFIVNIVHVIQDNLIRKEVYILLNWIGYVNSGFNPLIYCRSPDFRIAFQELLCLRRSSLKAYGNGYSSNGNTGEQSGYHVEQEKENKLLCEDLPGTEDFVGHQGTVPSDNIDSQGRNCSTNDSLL
MITF TRPM1 inh: reduces MITF-dependent TRPM1 promoter luciferase signal; SK-MEL-5 TRPM1 promoter luciferase, 24 h; inhibition, % at 12.5 µM; hit rate 0.83% among 330,000; AID 488899;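 active = mean inhibition across replicates of 60% or more, whatever share of single replicates reaches that level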
KKLEB cytotox: reduces viability of KKLEB cystic fibrosis airway cells. activity change (cytotoxicity), % at 5 µM. hit rate 0.36% among 360,000. KKLEB CF airway cells viability, ATPlite luminescence, overnight; hits give low values; cells stimulated with P. aeruginosa culture filtrate;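 active = corrected activity change at or below -50% at 5 µM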
Peg3 prom inh: reduces Peg3 promoter-driven luciferase expression in HeLa; HeLa PEG-Prom luciferase reporter, luminescence, overnight; inhibition, % at 20 µM; hit rate 1.7% among 360,000; AID 588405;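 active = inhibition of at least 50% at 20 µM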
HIF-2a block: blocks HIF-2a reporter activity | 786-0 RCC cells HIF-2a reporter, luciferase luminescence, overnight | inhibition, % at 18.8 µM | hit rate 0.72% among 360,000 | AID 624352;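 active = inhibition of the luminescence signal of 40% or more relative to plate controls, in a single-dose primary screen at 18.75 µM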
CF NFkB block: blocks PAF-induced NF-kB reporter in cystic fibrosis cells | KKLEB NF-kB-GFP reporter, GFP fluorescence overnight | inhibition, % at 5 µM | hit rate 0.86% among 360,000 | AID 588850;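 active = at least 50% inhibition at 5 µM, scaled per plate between neutral and stimulator controls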;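 note: PAF is a Pseudomonas aeruginosa culture filtrate used as stimulus; plate controls were PAF-stimulated DMSO wells for no effect and unstimulated DMSO wells for full effect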
Numbers without * were called inactive; ? = inconclusive; . = no result given. Shown are actives, neighbours in structure and some others; about 2.8% of the full set was active somewhere.

SMILES | B2AR ag | MITF TRPM1 inh | KKLEB cytotox | Peg3 prom inh | HIF-2a block | CF NFkB block
O=C(Nc1ccc(F)cc1)C(CCc1ccccc1)N1CCN(C(=O)c2ccco2)CC1 (stereo unspecified) | . | . | . | . | 6 | .
O=C(CCl)N1c2ccccc2CCc2ccccc21 | 10 | 75* | -14 | 25 | 13 | 22
C=CC(=O)N=c1sc2ccccc2n1-c1ccccc1 | 13 | 51 | -33 | 98* | -38 | 57*
CCCCN1CCCCC1(C)C(=O)NCc1cccc(OC)c1 (stereo unspecified) | . | . | 6 | 6 | 17 | -4
CCCCCCCCCCCCCCCC[n+]1ccc(/C=N/O)cc1 | 3 | 78* | -16 | 104* | 70* | 28
O=C(CSc1nnc(CNC(=O)c2c(F)cccc2F)o1)NCc1ccc2c(c1)OCO2 | . | . | -1 | -10 | 1 | 4
CC(/C=C\c1ccccc1)=C/C(=O)O | 4 | 3 | 1 | 8 | 7 | 7
COC(=O)[C@]12CCCCC=C1N(Cc1ccc3c(c1)OCO3)C(=O)[C@H](CC(=O)N1CCCCC1)C2 | . | . | . | . | -6 | .
O=C(Cn1ncc2c([nH]c3ccccc32)c1=O)Nc1ccc(CN2CCCCC2)cc1 | 9 | ? | -11 | 73* | 7 | 1
COC(=O)C[C@H]1N(S(=O)(=O)c2ccc(C)cc2)C(C(C)C)CC1(C(=O)OC)C(=O)OC (stereo partly specified) | . | . | . | . | 1 | .
CN(CC(=O)Nc1ccccc1Cl)C(=O)COC(=O)c1ccc(S(=O)(=O)C(F)F)cc1 | 1 | -8 | -16 | -4 | 10 | 14
O=C(O)CCNc1ccc(NCCC(=O)O)c2c1C(=O)c1ccccc1C2=O | 16 | 25 | 7 | 10 | 24 | -36
O=C1N/C(=C/c2ccc(N3CCOCC3)o2)C(=O)N1c1cccc(Cl)c1 | 18 | -1 | -13 | -31 | 35 | 67*
COc1ccc(NC(=O)c2cc(-c3ccc(C)o3)nc3ccccc23)c(OC)c1 | 14 | . | -7 | -12 | -125 | -14
CCOc1ccc(-c2cc(C(=O)N3CCN(c4ccccn4)CC3)c3ccccc3n2)cc1 | 20 | -14 | -68* | -57 | -286 | 2
CC(C)(C)c1ccc(Cn2c(=N)n(CC(O)c3ccco3)c3ccccc32)cc1 (stereo unspecified) | 10 | 98* | -22 | 105* | 1 | 25
CCC(C)Sc1cccc(-c2nc3ccccn3c2NCc2ccccc2)c1 (stereo unspecified) | 29 | -3 | -16 | 73* | -301 | 4
Cc1ccc2nc(N(CCCN(C)C)C(=O)CCc3ccccc3)sc2c1 | 14 | -6 | -6 | 53* | -15 | 0
CC(C)(C)NC1=NCCNC(c2ccccc2)=C1 | . | . | -11 | 1 | 4 | 0
CC(C)(C)OC(=O)CNC(=O)c1[nH]cnc1C(=O)Nc1ccc(CNC(=O)OC(C)(C)C)cc1 | 23 | 1 | -14 | 66* | 5 | 43
O=C1Nc2ccccc2C(=O)N(C2CCCC2)C1C(=O)NC1CC1 (stereo unspecified) | . | . | . | . | 1 | .
CC(=O)c1ccc(OC2(C)CCN(CCOc3ccc(C)cc3)C2)cc1 (stereo unspecified) | . | . | 8 | 3 | -12 | -25
CCCNC(=O)c1cc2c(c(-c3cccc(-c4ccc(F)cc4)c3)n1)[C@H](CCO)N(S(=O)C(C)(C)C)C2 (stereo partly specified) | . | . | -25 | 51* | 26 | -15
COc1ccc(/C=N/NC(=O)c2cccc(NC(C)=O)c2)c(OC)c1 | -2 | 11 | -6 | 14 | 0 | 2
CCOC(=O)C1=CCC(c2ccccc2C)N(S(=O)(=O)c2ccc(C)cc2)C1 (stereo unspecified) | . | . | 0 | 14 | 13 | 8
O=C(c1cc(-c2cccs2)on1)N1CCN(C(c2ccccc2)c2ccccc2)CC1 | 5 | 68* | -6 | 7 | 28 | 7
CC(C)(C)OC(=O)NCCCCCNC(=O)c1[nH]cnc1C(=O)N[C@@H](Cc1ccccc1)C(=O)OCc1ccccc1 | 14 | 8 | -1 | 59* | 18 | -5
COc1ccc2[nH]c3c(c2c1)CCN1C(=O)C(CC(=O)NC/C=C(\C)CCC=C(C)C)C[C@H](C(=O)N2CCOCC2)[C@@]31CCC1CCCC1 (stereo partly specified) | 1 | 25 | 8 | 59* | 0 | -16
CCN(CC)c1ccc2c(cc1=O)[C@@H](NC)CCc1cc(OC)c(OC)c(OC)c1-2 | 28 | 66* | -9 | -2 | 7 | 42
